Screening data deposited in PubChem BioAssay by several laboratories.
An excerpt weighted towards active compounds, which were near 4.5% of everything screened.
Rpn11 inh = Rpn11 (PSMD14) deubiquitinase inhibitors, primary screen, biochemical, fluorescence polarization, uHTS; 26S proteasome non-ATPase regulatory subunit 14 (Homo sapiens), O00487; human 26S proteasome, Ub4-pepOG fluorescence polarization; 20S core pre-blocked with epoxomicin; inhibition, % at 20 µM; 360,000 compounds, 0.59% hits; AID 588493, 2011;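 active means inhibition at 20 µM, scaled to each plate's controls, above about 33%, limit read from the data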
Target sequence (O00487 whole entry, looked up): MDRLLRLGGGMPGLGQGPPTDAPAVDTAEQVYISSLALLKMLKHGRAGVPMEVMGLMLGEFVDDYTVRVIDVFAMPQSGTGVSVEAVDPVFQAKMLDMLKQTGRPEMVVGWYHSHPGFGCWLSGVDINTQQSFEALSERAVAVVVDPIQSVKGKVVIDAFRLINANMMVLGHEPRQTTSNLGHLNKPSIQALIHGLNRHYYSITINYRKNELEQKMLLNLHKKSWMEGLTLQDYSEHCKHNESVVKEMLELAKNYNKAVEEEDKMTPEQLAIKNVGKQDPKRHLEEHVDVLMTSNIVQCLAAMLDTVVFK
EBNA-1 inhibitor = EBNA-1 DNA-binding inhibitors, primary screen, biochemical, fluorescence polarization | AID 1950, 2009 | 300,000 compounds, 0.34% hits | inhibition, % at 14.8 µM; in the data active means inhibition above about 28%
GRIN3A LBD mod = binders of NR3A ligand-binding domain, primary screen, biophysical, differential scanning fluorimetry, uHTS. Glutamate receptor ionotropic, NMDA 3A (GRIN3A) ligand-binding domain. NR3A LBD differential scanning fluorimetry, Tm shift; 0% = protein alone, 100% = glycine-bound protein. Tm shift relative to glycine control, % at 25 µM. 340,000 compounds, 2.5% hits;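 active means melting temperature shift of at least 10% of the positive control shift, at one fixed dose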
ZTA DNA inh = ZTA (EBV) inhibition in EBNA-1 counter-screen. P03206. ZTA-DNA binding, fluorescence polarization. inhibition, % at 11 µM. 320,000 compounds, 0.15% hits; in the data active means inhibition above about 33%
Target sequence (P03206 whole entry, looked up): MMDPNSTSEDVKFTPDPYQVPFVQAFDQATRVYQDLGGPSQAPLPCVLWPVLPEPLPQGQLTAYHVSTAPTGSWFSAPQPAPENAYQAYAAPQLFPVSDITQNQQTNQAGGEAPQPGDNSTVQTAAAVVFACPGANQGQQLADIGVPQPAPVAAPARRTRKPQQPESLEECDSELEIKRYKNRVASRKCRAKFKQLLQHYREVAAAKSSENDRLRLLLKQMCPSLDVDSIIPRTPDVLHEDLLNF
dFosB activator = activators of delta FosB homodimer, primary screen, biochemical, fluorescence polarization, TAMRA-CDK5 oligo, single point. AID 493131, 2011. purified delta FosB; percent of positive-control signal above neutral wells. activation, % at 25 µM. Protein FosB (Mus musculus), P13346. 340,000 compounds, 0.99% hits;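 active means mean activation above about 17%, with every replicate also reaching it, limit read from the data, passing the limit was not always enough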
TPT1 inhibitor = Candida albicans TPT1 enzyme inhibitors, primary screen, biochemical, fluorescence polarization; tRNA 2'-phosphotransferase TPT1 (Candida albicans SC5314); inhibition, % at 5 µM; 300,000 compounds, 0.81% hits; recombinant caTPT1, FP RNA substrate dephosphorylation;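 active means inhibition above the mean of all tested compounds plus 3 SD, set per screening campaign, cut at about 24% in these data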;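 further: plate controls were DMSO alone for no effect and ferristatin control at 100 nM for full effect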
Numbers without * were called inactive.

Results for Cc1ccc(C)c(NC(=S)NC23CN4CN(CN(C4)C2)C3)c1 ?
Rpn11 inh: 0; EBNA-1 inhibitor: -1; GRIN3A LBD mod: -1; ZTA DNA inh: 5; dFosB activator: -4; TPT1 inhibitor: 1

Results for COc1ccc(NC(=O)c2ccc(NS(=O)(=O)c3cccc4cccnc34)cc2)cc1 ?
Rpn11 inh: -5; EBNA-1 inhibitor: 0; GRIN3A LBD mod: 2; ZTA DNA inh: 2; dFosB activator: -2; TPT1 inhibitor: -1

How did CN(Cc1c(C(=O)N/N=C/c2ccccc2O)nnn1-c1nonc1N)C1CCCCC1 do in these assays?
Rpn11 inh: 6

Results for O=C(Nc1ccc2c(c1)Cc1ccccc1-2)c1cccnc1 ?
Rpn11 inh: 4; EBNA-1 inhibitor: -5; GRIN3A LBD mod: 21*; ZTA DNA inh: -31; dFosB activator: 7; TPT1 inhibitor: 0

Results for CC(=O)Nc1ccc2cc3ccc(NC(C)=O)cc3nc2c1 ?
Rpn11 inh: -89; EBNA-1 inhibitor: -10; GRIN3A LBD mod: 10*; ZTA DNA inh: 0; dFosB activator: -48; TPT1 inhibitor: -18

What do the screens show for `COc1ccc(NC(=O)N(Cc2ccc3c(c2)OCO3)C2CC(=O)N(c3ccc(OC)cc3)C2=O)cc1` (stereo unspecified)?
Rpn11 inh: -1; EBNA-1 inhibitor: 11; GRIN3A LBD mod: 0; ZTA DNA inh: 8; dFosB activator: -2; TPT1 inhibitor: -3

Results for O=C1c2cccc3c([N+](=O)[O-])ccc(c23)C(=O)N1c1nccs1 ?
Rpn11 inh: -40; EBNA-1 inhibitor: 7; GRIN3A LBD mod: 10*; ZTA DNA inh: -1; dFosB activator: 4; TPT1 inhibitor: 18

What do the screens show for `COc1ccc(CN2CCNC(=O)C2CC(=O)NCc2cn3ccc(C)cc3n2)c(OC)c1` (stereo unspecified)?
Rpn11 inh: -2; EBNA-1 inhibitor: 8; GRIN3A LBD mod: -13; ZTA DNA inh: 24; dFosB activator: -14; TPT1 inhibitor: -3

What do the screens show for `CC1CC(C)CN(C(=O)COC(=O)c2ccc3ccccc3n2)C1` (stereo unspecified)?
Rpn11 inh: -5; GRIN3A LBD mod: 0; ZTA DNA inh: -11; dFosB activator: -8

Results for Cc1ccc(-n2ncc3c(SCc4cccnc4)ncnc32)c(C)c1 ?
Rpn11 inh: 3; GRIN3A LBD mod: 0; dFosB activator: -7

Results for CCc1ccc(Nc2nnc(SCC(=O)Nc3sccc3C(N)=O)s2)cc1 ?
Rpn11 inh: -7; EBNA-1 inhibitor: 6; GRIN3A LBD mod: 10*; ZTA DNA inh: 17; dFosB activator: -15; TPT1 inhibitor: 1

How did COc1ccc(NS(=O)(=O)c2ccc(OC)c(NC(=O)CCC3CCCC3)c2)cc1 do in these assays?
Rpn11 inh: 6; EBNA-1 inhibitor: 2; GRIN3A LBD mod: 32*; ZTA DNA inh: 8; dFosB activator: 1; TPT1 inhibitor: -3

What do the screens show for `Cc1cccc(CNC(=O)c2ccc3nc(Cc4ccccc4F)oc3c2)n1`?
Rpn11 inh: -4; EBNA-1 inhibitor: -3; GRIN3A LBD mod: -1; ZTA DNA inh: 10; dFosB activator: -2; TPT1 inhibitor: -1

Results for CN(CC(=O)Nc1ccc2c(c1)OCCO2)Cc1nc2ccccc2c(=O)[nH]1 ?
Rpn11 inh: 2; GRIN3A LBD mod: -4; ZTA DNA inh: 17; dFosB activator: 0

What do the screens show for `C=CCn1c(C)cc(C(=O)COc2nncc3ccccc23)c1C`?
Rpn11 inh: 8; EBNA-1 inhibitor: -1; GRIN3A LBD mod: 16*; ZTA DNA inh: 13; dFosB activator: -5; TPT1 inhibitor: 6

Results for COc1ccc(-c2csc(-c3ccc(O)cc3)n2)cc1 ?
Rpn11 inh: 1; EBNA-1 inhibitor: -8; GRIN3A LBD mod: 24*; ZTA DNA inh: 12; dFosB activator: 0; TPT1 inhibitor: 0

How did COCCCNc1cc(C)nc2ccccc12 do in these assays?
Rpn11 inh: -4; EBNA-1 inhibitor: -15; GRIN3A LBD mod: 0; ZTA DNA inh: -13; dFosB activator: 1; TPT1 inhibitor: 5

How did COC(=O)/C=C1/SC(=NC(=O)c2cccc([N+](=O)[O-])c2)NC1=O do in these assays?
Rpn11 inh: -1; EBNA-1 inhibitor: -1; GRIN3A LBD mod: 15*; ZTA DNA inh: 2; dFosB activator: 0; TPT1 inhibitor: 2

How did COC(=O)c1sccc1NC(=O)Nc1ccccc1OC do in these assays?
Rpn11 inh: -2; EBNA-1 inhibitor: -12; GRIN3A LBD mod: 1; ZTA DNA inh: -10; dFosB activator: -2; TPT1 inhibitor: 2

Results for O=C(COc1ccc2c3c(c(=O)oc2c1)CCC3)NCCCN1CCCC1=O ?
Rpn11 inh: -2; EBNA-1 inhibitor: 4; GRIN3A LBD mod: 0; ZTA DNA inh: 1; dFosB activator: -8; TPT1 inhibitor: 2

Results for Cc1cc(C(=O)OC(C(=O)Nc2ccc(C)c(Cl)c2)c2ccccc2)c(C)o1 (stereo unspecified) ?
Rpn11 inh: 2; EBNA-1 inhibitor: -6; GRIN3A LBD mod: 26*; ZTA DNA inh: -2; dFosB activator: -2; TPT1 inhibitor: 1

How did CCCC(C(=O)NC(C)(C)CC)N(Cc1ccco1)C(=O)CNS(=O)(=O)c1ccccc1 (stereo unspecified) do in these assays?
Rpn11 inh: -1; EBNA-1 inhibitor: -2; GRIN3A LBD mod: 4; ZTA DNA inh: -9; dFosB activator: -5; TPT1 inhibitor: -7

How did Cc1ccc(NC(=O)c2ccc(NS(=O)(=O)c3cccc4cccnc34)cc2)cc1 do in these assays?
Rpn11 inh: 6; EBNA-1 inhibitor: -6; GRIN3A LBD mod: 28*; ZTA DNA inh: -1; dFosB activator: -13; TPT1 inhibitor: -3

How did Cc1ccc2c(CC(=O)NCC3(N4CCOCC4)CCCCC3)coc2c1C do in these assays?
Rpn11 inh: 10; GRIN3A LBD mod: 0; ZTA DNA inh: -11; dFosB activator: -7

How did CCCCN1CC(N2CCCCC2)CS1(=O)=O (stereo unspecified) do in these assays?
Rpn11 inh: -5

How did Cc1ncc(CO)c(CO)c1OCC(O)CN1CCN(c2ccc(F)cc2)CC1 (stereo unspecified) do in these assays?
Rpn11 inh: -2

Results for CC(=O)Nc1ccc(S(=O)(=O)N2CCN(S(=O)(=O)c3ccc(NC(C)=O)cc3)CC2)cc1 ?
Rpn11 inh: 0; GRIN3A LBD mod: -1; dFosB activator: -4
